# This is a sample that favours compounds with a hit; in the whole collection about 3.6% have one here.
# NFkB transloc inh = blocks IL-1B driven NFkB nuclear translocation in HUVEC cells; inhibition, % at 2 µM; AID 796; actives 0.43% (n = 94,000); HUVEC IL-1B NFkB p65 nuclear translocation imaging;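 active means inhibition above about 30% together with a positive call from visual inspection of the well image, limit read from the data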;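 further: nuclear over cytoplasmic p65 intensity ratio measured by imaging; 0% = IL-1B stimulated DMSO wells and 100% = unstimulated DMSO wells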
# ERa SRC1 pot = enhances coactivator binding to human estrogen receptor alpha; TR-FRET ERalpha-LBD/SRC-Cy5 coactivator binding, 2 h; 100 = basal binding, no effect; actives 1.3% (n = 86,000); coactivator binding (% of control), % at 25.6 µM; AID 639; in the data active means activity above about 200%;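 further: binding measured in presence of low estradiol as agonist stimulus; 0% = peptide alone without receptor and 100% = receptor with peptide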
# Target sequence (P03372 whole entry, looked up, the tested form may be a part): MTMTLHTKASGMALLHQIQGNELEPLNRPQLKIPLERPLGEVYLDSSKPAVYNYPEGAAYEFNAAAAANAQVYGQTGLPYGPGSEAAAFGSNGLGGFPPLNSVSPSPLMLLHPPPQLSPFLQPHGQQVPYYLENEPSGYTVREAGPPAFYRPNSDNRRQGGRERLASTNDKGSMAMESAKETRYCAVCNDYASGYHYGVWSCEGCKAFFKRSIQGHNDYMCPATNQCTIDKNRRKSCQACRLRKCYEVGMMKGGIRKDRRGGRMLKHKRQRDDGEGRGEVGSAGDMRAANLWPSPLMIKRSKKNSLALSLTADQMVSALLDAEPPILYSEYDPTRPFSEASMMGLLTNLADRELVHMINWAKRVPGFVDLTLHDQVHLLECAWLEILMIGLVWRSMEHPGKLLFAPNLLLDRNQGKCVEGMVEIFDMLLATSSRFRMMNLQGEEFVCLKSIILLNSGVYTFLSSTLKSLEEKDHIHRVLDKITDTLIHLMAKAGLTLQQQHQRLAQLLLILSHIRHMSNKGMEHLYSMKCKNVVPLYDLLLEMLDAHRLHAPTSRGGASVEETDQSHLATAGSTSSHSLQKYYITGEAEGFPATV
# IL1B NFkB pot = enhances IL-1B driven NFkB nuclear translocation. HUVEC IL-1B NFkB p65 nuclear translocation imaging. activation, % at 2 µM. actives 0.3% (n = 94,000);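 active means activation above 40%, about the mean plus 3 SD, also judged a hit on visual image review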;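 further: percent activation is computed from the nuclear over cytoplasmic p65 intensity ratio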
# ERa SRC1 inh = blocks coactivator binding to human estrogen receptor alpha | P03372 | TR-FRET ER-alpha LBD / SRC-1 peptide, estradiol-bound | inhibition, % at 25.6 µM | actives 1.7% (n = 86,000) | AID 629; in the data active means inhibition above about 50%;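 further: 0% = receptor plus peptide control and 100% = peptide only without receptor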
# IL1B cytotox = HUVEC cytotoxicity counter-screen, IL-1B stimulated; HUVEC cell count loss, Hoechst imaging; cell count reduction, % at 2 µM; actives 0.41% (n = 94,000); AID 845;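 active means cell count reduction more than 3 SD above the screen-wide mean, cut at about 70% in these data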;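 further: normalized per plate to untreated control cells as the no-loss baseline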
# ERb SRC1 inh = blocks coactivator binding to human estrogen receptor beta; Q92731; TR-FRET ER-beta LBD / SRC1-Cy5 peptide binding; receptor agonist-loaded with 1 µM estradiol; inhibition, % at 25.6 µM; actives 1.3% (n = 86,000);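 active means compounds whose percent inhibition of the receptor-coactivator binding signal exceeds about 50% in the single-dose screen, limit read from the data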;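 further: 0% = receptor plus peptide wells without compound and 100% = peptide-only wells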
# * marks the source's active call; other numbers are inactive results; · = no result shown; [ ] = dose if it differs, or a comment.
SMILES,NFkB transloc inh,ERa SRC1 pot,IL1B NFkB pot,ERa SRC1 inh,IL1B cytotox,ERb SRC1 inh
Cc1ccc(-c2nnn(CC(=O)NCC3CC3)n2)o1,-8,103,8,-3,11,-14
Cc1ccc2oc(=O)c3cc(C(=O)NCc4ccco4)sc3c2c1,·,113,·,67*[fluorescence artefact?],·,54*[fluorescence artefact?]
N#Cc1c(NC(=O)c2ccncc2)sc2c1CCC2,11,10,-11,91*[fluorescence artefact?],-19,91*[fluorescence artefact?]
COc1ccc(/C=N/NC(=O)c2[nH]ncc2Br)c(OC)c1,1,·,-1,·,-17,·
Cc1ccccc1N(C(=O)c1cccs1)c1nc2ccccc2s1,2,·,-2,·,-16,·
O=C(NCCCO)Nc1ccc2nc(-c3ccco3)c(-c3ccco3)nc2c1,0,1,1,97*[fluorescence artefact?],-3,99*[fluorescence artefact?]
O=C(Nc1cnc2ccccc2c1)c1ccco1,14,117,-14,57*,-85,-5
CCCCc1nc(SCC(=O)Nc2cc(C)on2)n[nH]1,-11,110,11,-6,-12,98*[fluorescence artefact?]
Cc1ccn2cc(CNC(=O)c3ccc(Br)o3)nc2c1,8,91,-8,4,-28,-4
Cc1ccc(C)c(N2CCN(C(=O)CC3Sc4ccccc4NC3=O)CC2)c1 (stereo unspecified),5,86,-5,-8,79*,-6
COc1ccc(NC(=O)Cn2nnc(C(=O)NCc3ccccc3)c2N)cc1Cl,·,176,·,19,·,5
COc1ccc(-n2c(N)c(C(=O)NCc3ccco3)c3nc4ccccc4nc32)c(OC)c1,-5,72,5,22,-12,21
O=C(CSc1nnc(-c2ccco2)n1-c1ccccc1)N1CCN(C(=O)c2ccco2)CC1,8,521*[fluorescence artefact?],-7,-22,6,-4
CC1CCC2(CC1)NC(=O)N(CC(=O)c1ccc[nH]1)C2=O (stereo unspecified),-13,80,13,75*,1,36
COc1ccc(-c2cc(C(F)(F)F)n3ncc(C(=O)NCc4ccco4)c3n2)cc1,8,159,-8,59*,-14,50*[fluorescence artefact?]
Cc1ccc(N(CC(O)COCc2ccco2)S(=O)(=O)c2ccc(C)cc2)cc1 (stereo unspecified),-17,170,17,41,-16,25
CCOC(=O)c1c(NC(=O)CSc2nnc(-c3cccnc3)o2)sc(C(C)=O)c1C,12,204*[fluorescence artefact?],-12,20,12,16
COc1cc2ccccc2c2c1CCCC2=O,9,·,-9,·,-6,·
N#Cc1ccsc1NC(=O)CSc1nnc(-c2ccccc2)o1,19,·,-19,·,5,·
O=C(Cc1cn2ccsc2n1)OCc1nc2ccccc2s1,-8,37,8,64*,47,64*[fluorescence artefact?]
CC(C)(C)Cc1nnc(NS(=O)(=O)c2ccc(F)cc2)s1,-98,98,98*,0,-8,6
CC1(C)Cc2ccccc2-c2nnc(SCC(=O)Nc3nc4ccccc4s3)n21,-1,144,1,56*[fluorescence artefact?],-12,15
CN1CC(c2ccc(C#N)cc2)C2(COc3ccccc3C2=O)C12C(=O)Nc1ccccc12 (stereo unspecified),-2,·,2,·,17,·
Cc1ccc2[nH]c(=O)c(-c3nc4ccccn4c3NCc3ccco3)cc2c1,-8,115,8,53*,8,22
CCOC(=O)/C=C/S(=O)(=O)c1ccc(NC(C)=O)cc1,33*,89,-33,9,-8,21
SMILES,NFkB transloc inh,ERa SRC1 pot,IL1B NFkB pot,ERa SRC1 inh,IL1B cytotox,ERb SRC1 inh
c1ccc(CSc2nnc(Cc3ccccn3)o2)cc1,·,131,·,3,·,-2
Cc1ccc(-c2nnn(CC(=O)Nc3ccc4nn(-c5ccccc5)nc4c3)n2)o1,-25,155,25,58*,-40,39
O=C(Nc1cccc(C(F)(F)F)c1)C1CCCN1S(=O)(=O)c1cccc2cccnc12 (stereo unspecified),-1,104,1,-7,1,-7
Oc1ccccc1-c1nc(N2CCN(Cc3ccccc3)CC2)c2ccccc2n1,-6,237*[fluorescence artefact?],6,-12,-16,-3
COc1ccc(Cl)cc1NC(=O)CSc1ncnc2c1oc1ccccc12,·,230*,·,38,·,16
Cc1nnc(Oc2ccccc2F)c2ccccc12,2,128,-2,51*,4,26

# Source: PubChem BioAssay
